Drawing on PubChem BioAssay (EPA / NIEHS), this text covers outcome and AC50 for seven compounds.

Molecules are shown by their SMILES. The source made the active and inactive calls. The calls were made as follows: active = hit-call score of the fitted dose curve at least 0.9, where 1 is the maximum; inactive = score below 0.9.

What all share (details): mRNA level, 48 h; actives raise or lower the signal
Read-out in experiment [1]: CFLAR gene, CFLAR (gene 8837)
Kind of experiment: LTEA_HepaRG_CFLAR: Life Technologies and Expression Analysis (LTEA) Assay for CFLAR gene using HepaRG (AID 2283455). The method, boiled down:
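Gain- or loss-of-signal changes in CFLAR transcript were fitted bidirectionally relative to 0.5% DMSO. Cells (HepaRG, duplicate wells) were dosed for 48 h across eight half-log concentrations topping at 100 uM; quantitation by TaqMan qRT-PCR.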

Read-out in experiment [2]: Forkhead box O1 (FOXO1), FOXO1 (gene 2308)
Kind of experiment: LTEA_HepaRG_FOXO1: Life Technologies and Expression Analysis (LTEA) Assay for Forkhead box O1 (FOXO1) using HepaRG (AID 2283456). The gist of the method: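 Using one lot of HepaRG hepatic cells kept in 0.5% DMSO, the team applied test chemicals in duplicate, half-log dilutions from 100 uM, for 48 h. Expression, normalised to ACTB/GAPDH/POLR2A, was compared with vehicle in either direction.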

Read-out in experiment [3]: growth arrest and DNA damage 45 (GADD45A), GADD45A (gene 1647)
Kind of experiment: LTEA_HepaRG_GADD45A: Life Technologies and Expression Analysis (LTEA) Assay for growth arrest and DNA damage 45 (GADD45A) using HepaRG (AID 2283458). The gist of the method: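 Transcript induction or loss, quantified by TaqMan qRT-PCR against three housekeeping genes, is the read-out. HepaRG cells received chemicals for 48 h across eight half-log concentrations from 100 uM in 0.5% DMSO; gain and loss fitted relative to DMSO.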

Read-out in experiment [4]: Forkhead box O3 (FOXO3), FOXO3 (gene 2309)
Kind of experiment: LTEA_HepaRG_FOXO3: Life Technologies and Expression Analysis (LTEA) Assay for Forkhead box O3 (FOXO3) using HepaRG (AID 2283459). The method, boiled down:
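Gene-expression endpoint: FOXO3 transcript level by qRT-PCR in HepaRG cultures treated 48 h with chemicals up to 100 uM (half-log, 0.5% DMSO vehicle).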

Read-out in experiment [5]: ABC Transporter (ABCB1), ABCB1 (gene 5243)
Kind of experiment: LTEA_HepaRG_ABCB1: Life Technologies and Expression Analysis (LTEA) Assay for ABC Transporter (ABCB1) using HepaRG (AID 2283460). The method, boiled down:
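Human liver HepaRG line treated 48 h with up to 100 uM compound (eight half-log points, 0.5% DMSO); ABCB1 mRNA change fitted bidirectionally against DMSO controls.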

Read-out in experiment [6]: growth arrest and DNA damage 45 (GADD45B), GADD45B (gene 4616)
Kind of experiment: LTEA_HepaRG_GADD45B: Life Technologies and Expression Analysis (LTEA) Assay for growth arrest and DNA damage 45 (GADD45B) using HepaRG (AID 2283461). The gist of the method: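 Values are bidirectional concentration-response fits against 0.5% DMSO controls. Underlying data: qRT-PCR mRNA levels in human HepaRG liver cells treated 48 h in serum-free induction medium, eight concentrations topping at 100 uM.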

Read-out in experiment [7]: ABC Transporter (ABCC3), ABCC3 (gene 8714)
Kind of experiment: LTEA_HepaRG_ABCC3: Life Technologies and Expression Analysis (LTEA) Assay for ABC Transporter (ABCC3) using HepaRG (AID 2283462). The gist of the method:
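Differentiated HepaRG liver cells receive test chemicals at eight concentrations (max 100 uM) for 48 h. Expression of ABCC3 is quantified by qRT-PCR against ACTB, GAPDH and POLR2A, and activity is fitted in both directions against the DMSO control.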

Read-out in experiment [8]: ABC Transporter (ABCB11), ABCB11 (gene 8647)
Kind of experiment: LTEA_HepaRG_ABCB11: Life Technologies and Expression Analysis (LTEA) Assay for ABC Transporter (ABCB11) using HepaRG (AID 2283463). The gist of the method: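 Using HepaRG cultures held in 0.5% DMSO, chemicals were tested at half-log dilutions from 100 uM for 48 h. Induction or suppression of ABCB11 mRNA, normalized to ACTB, GAPDH and POLR2A, was fitted bidirectionally against vehicle.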

Read-out in experiment [9]: ABC Transporter (ABCC2), ABCC2 (gene 1244)
Kind of experiment: LTEA_HepaRG_ABCC2: Life Technologies and Expression Analysis (LTEA) Assay for ABC Transporter (ABCC2) using HepaRG (AID 2283464). The method, boiled down:
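Gene expression of ABCC2 was determined by qRT-PCR in HepaRG cells exposed 48 h to chemicals (highest 100 uM, half-log dilutions). Activity was fitted in both directions relative to 0.5% DMSO vehicle.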

Read-out in experiment [10]: ATP-citrate lyase (ACLY), ACLY (gene 47)
Kind of experiment: LTEA_HepaRG_ACLY: Life Technologies and Expression Analysis (LTEA) Assay for ATP-citrate lyase (ACLY) using HepaRG (AID 2283466). The method, boiled down: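 ACLY expression changes in human HepaRG liver cells are quantified by qRT-PCR after 48 h exposure to test chemicals (maximum 100 uM, half-log steps). Values are fitted in both directions relative to 0.5% DMSO vehicle.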

Read-out in experiment [11]: Peroxisomal acyl-coenzyme A oxidase 1 (ACOX1) gene, ACOX1 (gene 51)
Kind of experiment: LTEA_HepaRG_ACOX1: Life Technologies and Expression Analysis (LTEA) Assay for Peroxisomal acyl-coenzyme A oxidase 1 (ACOX1) gene using HepaRG (AID 2283467). The gist of the method: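 Human HepaRG hepatic cultures, 48 h treatment with test chemicals up to 100 uM. ACOX1 expression read by qRT-PCR relative to 0.5% DMSO vehicle.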

Read-out in experiment [12]: Alkaline Phosphatase, Placental (ALPP) gene, ALPP (gene 250)
Kind of experiment: LTEA_HepaRG_ALPP: Life Technologies and Expression Analysis (LTEA) Assay for Alkaline Phosphatase, Placental (ALPP) gene using HepaRG (AID 2283468).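 As to AC50: ALPP transcript by TaqMan qRT-PCR normalized to ACTB GAPDH and POLR2A.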 The method, boiled down:
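Expression of ALPP was quantified by qRT-PCR against three housekeeping genes in human HepaRG cultures treated for 48 h with an eight-point concentration series up to 100 uM. Activity in either direction was fitted relative to 0.5% DMSO.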

Read-out in experiment [13]: Bcl-2 (BAD) gene, BAD (gene 572)
Kind of experiment: LTEA_HepaRG_BAD: Life Technologies and Expression Analysis (LTEA) Assay for Bcl-2 (BAD) gene using HepaRG (AID 2283469). The method, boiled down:
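Activity values reflect up- or down-regulation of BAD mRNA in human HepaRG hepatic cells treated 48 h in serum-free medium, with eight-point half-log dosing capped at 100 uM and 0.5% DMSO vehicle.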

Read-out in experiment [14]: Bcl-2 (BAX) gene, BAX (gene 581)
Kind of experiment: LTEA_HepaRG_BAX: Life Technologies and Expression Analysis (LTEA) Assay for Bcl-2 (BAX) gene using HepaRG (AID 2283470). The method, boiled down: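 Cells were thawed, plated for 48 h, moved to serum-free induction medium and dosed for 48 h (highest concentration 100 uM, half-log steps, 0.5% DMSO). Total RNA was then analysed for BAX expression by qRT-PCR.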

Read-out in experiment [15]: adenosine kinase (ADK) gene, ADK (gene 132)
Kind of experiment: LTEA_HepaRG_ADK: Life Technologies and Expression Analysis (LTEA) Assay for adenosine kinase (ADK) gene using HepaRG (AID 2283471). The gist of the method:
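HepaRG (human liver), 48 h chemical exposure, 8-pt half-log series, top 100 uM, 0.5% DMSO vehicle. Readout: ADK mRNA by qRT-PCR vs housekeeping genes; bidirectional curve fit relative to DMSO baseline.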

Read-out in experiment [16]: Alpha-fetoprotein (AFP) gene, AFP (gene 174)
Kind of experiment: LTEA_HepaRG_AFP: Life Technologies and Expression Analysis (LTEA) Assay for Alpha-fetoprotein (AFP) gene using HepaRG (AID 2283472).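 As to AC50: AFP transcript by TaqMan qRT-PCR normalized to ACTB GAPDH and POLR2A.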 The method, boiled down: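 Chemicals were tested on differentiated HepaRG cells for 48 hours at eight concentrations up to 100 uM, with 0.5% DMSO as vehicle. AFP expression was then quantified by qRT-PCR and analyzed for gain or loss relative to DMSO.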

Read-out in another experiment: BCL2L11 (gene 10018)
Kind of experiment: LTEA_HepaRG_BCL2L11: Life Technologies and Expression Analysis (LTEA) Assay for Bcl-2 (BCL2L11) gene using HepaRG (AID 2283473). The gist of the method: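 Cells were plated, cultured 48 h, switched to serum-free induction medium, then dosed in duplicate for 48 h at eight half-log concentrations up to 100 uM. Lysates underwent RNA isolation and TaqMan qRT-PCR; gain or loss versus DMSO was fitted.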

Read-out in experiment [17]: Apolipoprotein A-V (APOA5) gene, APOA5 (gene 116519)
Kind of experiment: LTEA_HepaRG_APOA5: Life Technologies and Expression Analysis (LTEA) Assay for Apolipoprotein A-V (APOA5) gene using HepaRG (AID 2283474). The method, boiled down: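 Human liver HepaRG cells are treated 48 h with test chemicals (100 uM top, half-log dilutions, 0.5% DMSO). APOA5 mRNA induction or loss is measured by qRT-PCR relative to vehicle.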

As to `O=C1O[C@H]([C@@H](O)CO)C(O)=C1O`, the compound was classed as inactive in experiment [1], in experiment [2], in experiment [3], in [4], in [5] and in [6]. The compound was called inactive in experiment [7], in experiment [8], in experiment [9], in experiment [10], in experiment [11] and in experiment [12]. The outcome (in experiment [13]; in experiment [14]; in experiment [15]; in experiment [16]; in the experiment with BCL2L11 (gene 10018); in [17]) was inactive.

Turning to `CCN(Cc1cccc(S(=O)(=O)O)c1)c1ccc(C(=C2C=CC(=[N+](CC)Cc3cccc(S(=O)(=O)O)c3)C=C2)c2ccccc2S(=O)(=O)[O-])cc1`, the outcome in [1], in experiment [2], in experiment [3], in [4], in experiment [5] and in experiment [6] was inactive. Further, the result in experiment [7], in experiment [8], in [9], in experiment [10], in experiment [11] and in [12] was inactive. Also, the compound was called inactive (in experiment [13]; in experiment [14]; in experiment [15]; in experiment [16]; in the experiment with BCL2L11 (gene 10018); in experiment [17]).

On to `CCCCCc1ccc(N)cc1`, for which the compound was called inactive in experiment [1], in [2], in experiment [3], in experiment [4], in experiment [5] and in experiment [6]. For the same compound, the result in experiment [7], in experiment [8], in experiment [9], in experiment [10], in [11] and in experiment [12] was inactive. Besides, the compound was called inactive (in [13]; in experiment [14]; in [16]; with BCL2L11 (gene 10018); in experiment [17]).

Consider `CC1(C)NC(=O)N(c2ccc([N+](=O)[O-])c(C(F)(F)F)c2)C1=O`, for which the outcome in experiment [1], in experiment [2], in [4], in [6], in [9] and in experiment [13] was inactive. The compound was classed as inactive (in experiment [14]; in experiment [15]; with BCL2L11 (gene 10018)). Moreover, the AC50 (usually the midpoint of the concentration-response curve, whichever way the signal moves) in experiment [3] was 50 µM (active); in experiment [5], 50 µM (active); in [7] it was 75.3 µM (active); in experiment [8], 77.1 µM (active); in experiment [10], 76.5 µM (active); in experiment [11], 63.7 µM (active). In addition, the AC50 in [12] is 50 µM (active); in experiment [16], 80.5 µM (active); in experiment [17] it was 67.9 µM (active).

Consider `Cc1ccc(C(C)C)cc1`, for which the outcome in experiment [1], in experiment [2], in experiment [3], in [4], in experiment [5] and in [6] was inactive. Besides, the call in [7], in experiment [8], in experiment [9], in [10], in experiment [11] and in experiment [12] was inactive. Moreover, the outcome (in experiment [13]; in [14]; in experiment [16]; in the experiment with BCL2L11 (gene 10018); in [17]) was inactive.

As for `O=C=NCCCCCCN=C=O`, the compound was called inactive in experiment [1], in experiment [2], in experiment [3], in [4], in [5] and in experiment [6]. The compound was called inactive in [7], in experiment [8], in experiment [9], in [10], in experiment [11] and in [12]. The call (in experiment [13]; in experiment [14]; in [16]; with BCL2L11 (gene 10018); in [17]) was inactive.

Consider `CCCCCCCC[Si](OCC)(OCC)OCC`, for which the outcome in experiment [1], in [2], in [3], in [4], in [5] and in experiment [6] was inactive. Moreover, the outcome in experiment [7], in experiment [8], in [9], in [10], in experiment [11] and in experiment [12] was inactive. The compound was classed as inactive (in [13]; in [14]; in [15]; in experiment [16]; in the experiment with BCL2L11 (gene 10018); in [17]).
